From PubChem BioAssay AID2238 (Southern Research Specialized Biocontainment Screening …, 2010)
Activity calls are given as the source filed them. The rule behind the calls is not given here.

Assay: West Nile virus CPE inhibition, SAR follow-up, cell-based, synthesized analogs (AID 2238)
Details: max CPE inhibition: measured here: maximum CPE inhibition observed, at 40 µM, stronger effect = higher value unless noted

SMILES	max CPE inhibition	outcome
Oc1ccccc1C(Nc1nccs1)c1ccc2cccnc2c1O (stereo unspecified)	8.25% [measured here: maximum CPE inhibition observed, at 5 µM, stronger effect = higher value]	inactive
COc1ccccc1NC(=O)CSc1nc2ccccc2c(=O)n1-c1ccc(F)cc1	0.86% [measured here: maximum CPE inhibition observed, at 20 µM, stronger effect = higher value]	inactive
O=C(CSc1nc2ccccc2c(=O)n1-c1ccc(F)cc1)Nc1ccc2c(c1)OCCO2	2.5%	inactive
O=C(Nc1nc(-c2ccccc2)cs1)c1ccccc1Cl	0.47% [measured here: maximum CPE inhibition observed, at 0.16 µM, stronger effect = higher value]	inactive
COc1cccc(-n2c(SCC(=O)Nc3ccc4c(c3)CCC4)nc3ccccc3c2=O)c1	26.8% [measured here: maximum CPE inhibition observed, at 20 µM, stronger effect = higher value]	inactive
COc1cccc(C(NC(=O)c2ccccc2)c2ccc3cccnc3c2O)c1 (stereo unspecified)	5.83% [measured here: maximum CPE inhibition observed, at 5 µM, stronger effect = higher value]	inactive
CC1CC(C)CN(C(=O)CSc2nc3ccccc3c(=O)n2-c2ccc(F)cc2)C1 (stereo unspecified)	2.88%	inactive
O=C(Nc1nc(-c2ccc(Cl)cc2)cs1)c1cccc(Cl)c1	0.85%	inactive
COc1ccc(-c2csc(N(CCCN(C)C)C(=O)c3ccccc3F)n2)cc1	3.61% [measured here: maximum CPE inhibition observed, at 80 µM, stronger effect = higher value]	inactive
CCCCN(C(=O)c1ccccc1Cl)c1nc(-c2ccc(OC)cc2)cs1	1.9%	inactive
O=C(Nc1nc(-c2ccc(Cl)cc2)cs1)c1ccc(I)cc1	0.78%	inactive
COc1ccc(-c2csc(NC(=O)c3ccccc3F)n2)cc1	1.03%	inactive
O=c1c2cc(Br)ccc2nc2n1CC/C2=C/c1ccccc1	1.37%	inactive
Nc1ccc2nc3n(c(=O)c2c1)CCC3	1.56%	inactive
COc1ccc(-c2csc(N(CCCBr)C(=O)c3ccccc3Cl)n2)cc1	1.23%	inactive
COc1ccc(-c2csc(NC(=O)c3ccc(Cl)cc3)n2)cc1	6.01%	inactive
O=[N+]([O-])c1ccc2c(c1)C(O)N1CCCC1=N2 (stereo unspecified)	1.83%	inactive

SMILES	max CPE inhibition	outcome
COc1ccc(-c2csc(N(C(=O)c3ccccc3Cl)C(C)C)n2)cc1	1.92%	inactive
Cc1cccc2c1-c1sc(C(=O)NCCCN3CCCC(C)C3)cc1CO2 (stereo unspecified)	12.1% [measured here: maximum CPE inhibition observed, at 10 µM, stronger effect = higher value]	inactive
CC(=O)Nc1ccc2nc3n(c(=O)c2c1)CCC3	2.33%	inactive
O=c1c2c(F)cccc2nc2n1CCC2	1.51%	inactive
O=C(Nc1nc(-c2ccc(Cl)cc2)cs1)c1ccccc1Cl	0.4%	inactive
COc1ccc(NC(=O)CSc2nc3ccccc3c(=O)n2-c2ccc(F)cc2)cc1	2.96%	inactive
O=c1c2cccc(Cl)c2nc2n1CCC2	1.83%	inactive
COc1ccc(-c2csc(N(C)C(=O)c3ccccc3Cl)n2)cc1	1.16% [measured here: maximum CPE inhibition observed, at 5 µM, stronger effect = higher value]	inactive
O=C(Nc1nc(-c2ccc(Cl)cc2)cs1)c1ccccc1F	1.34%	inactive
COc1ccc(-c2csc(NC(=O)c3cccc(Cl)c3)n2)cc1	1.98%	inactive
Cc1cccc2c(=O)n3c(nc12)CCC3	1.97%	inactive
Cc1ccc2nc3n(c(=O)c2c1)CCC3	2.12%	inactive
CCCN(C(=O)c1ccccc1Cl)c1nc(-c2ccc(OC)cc2)cs1	0.77%	inactive
COc1ccc(-c2csc(NC(=O)c3ccccc3Cl)n2)cc1	1.74%	inactive
O=C(Nc1nc(-c2ccc(Cl)cc2)cs1)c1ccc(Cl)cc1	0.79%	inactive
O=c1c2cc(Cl)cc(Cl)c2nc2n1CCC2	1.72%	inactive
